Shown are actives, neighbours in structure and some others; about 2% of the full set was active somewhere.
TDP43 rescue – qHTS of TDP-43 Inhibitors. hit rate 1.8% among 410,000. Potency, µM (highest dose often 46.1 µM), for the others: at the top dose growth rescue (activation), actives largely listed as activators. TDP-43 expressing yeast growth rescue, BacTiter-Glo, 24 h; also: % of control where 0% means no effect; nearly all actives have a fitted effect of over 50% in size
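Luminescence from BacTiter-Glo reports growth of TDP-43-expressing yeast after 24 hr at 30 deg C with compound. Cells were raffinose-pregrown to mid-log, then seeded in galactose medium at OD600=0.02.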
aSyn yeast inh – qHTS of alpha-syn Inhibitors | Yeast expressing alpha-synuclein, growth rescue, BacTiter-Glo, 24 h | Potency, µM (series often up to 46.1 µM), without a hit: at the highest dose growth rescue (activation), hits mostly activators | hit rate 0.14% among 370,000; also: % of control where 0% means no effect; nearly all actives have a fitted effect of over 65% in size
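Galactose-induced alpha-syn yeast (OD600=0.02, raffinose-pregrown) + pinned cpd, 24 hr, 30 deg C; growth by BacTiter-Glo luminescence. Growth restoration scores as activation.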
Abeta yeast res – qHTS for compounds that reverse cellular toxicity of Amyloid beta (A-beta) peptide in yeast: Primary Screen | hit rate 0.063% among 410,000 | yeast expressing A-beta42, growth rescue, OD600, 48 h; response scale: 0% DMSO, 100% iron-clioquinol control | AID 1347071, 2019 | Potency, µM (highest dose often 46.1 µM), most hits filed as activators; also: nearly all actives have a fitted effect of over 55% in size
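Yeast growth medium received pinned compounds, then yeast cells expressing toxic A-beta were added; plates incubated at 30 C for 48 hr. Growth read as absorbance at 600 nm, normalized to DMSO and equimolar FeCl3 plus clioquinol controls.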
FUS yeast rescue – qHTS for Suppressors of FUS Proteinopathy: Primary screen using FUS-linked yeast assay; Potency, µM (titrated, usually from 76.6 µM), most hits filed as activators; hit rate 0.24% among 390,000; S. cerevisiae FUS-expressing, growth rescue, OD600, 24 h; AID 1347120, 2019;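 also: plate controls were DMSO vehicle for no effect and reference control for full effect; nearly all actives have a fitted effect of over 55% in size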
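Read-out: OD at 600 nm after 24hr at 30C, reporting rescue of FUS-induced yeast toxicity. Cells at OD 0.005 in galactose (2%) minimal medium; compounds tested in a dilution series; CP55940 titration from 92uM final as control.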
Glioma ERSR ind – qHTS for Inducers of the Endoplasmic Reticulum Stress Response (ERSR) in Human Glioma: qHTS; U87-MG GRP78 promoter luciferase reporter, 16 h; hit rate 0.02% among 420,000; Potency, µM, for the others: at the highest dose activation, usual class: activators; AID 602332, 2012; also: series mostly up to about 76 µM; % of control where 0% means no effect; nearly all actives have a fitted effect of over 35% in size
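Stably transfected U87-MG human glioma cells carrying a GRP78-based luminescent sensor were seeded at 1000 cells/well, pin-dosed with compounds and incubated 16 h. Luciferase reagent was then added, and end-point luminescence was read after 10 min at room temperature.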
MBNL1 CUG block – qHTS Assay for Inhibitors of MBNL1-poly(CUG) RNA binding | Muscleblind-like protein 1 (Homo sapiens), Q9NR56 | TR-FRET MBNL1-His/biotin-(CUG)12 binding, 665/545 ratio | Potency, µM (doses to about 57.5 µM), for the others: at the top dose activity change, negative = inhibition, usual class: inhibitors | hit rate 0.036% among 280,000 | AID 2675, 2010; active = well fitted inhibition curve with a large enough effect in the signal ratio, with a control signal flat, not every such curve was filed as active; inconclusive = small, poorly fitted or top-dose-only effect, or effect the other way, or a change in a side signal; inactive = no such curve, though single readings can be large or run the other way; the % refers to the signal ratio; also: % is scaled to controls: 0 for no effect and ±100 for the full control effect
Target sequence (Q9NR56 whole entry, looked up): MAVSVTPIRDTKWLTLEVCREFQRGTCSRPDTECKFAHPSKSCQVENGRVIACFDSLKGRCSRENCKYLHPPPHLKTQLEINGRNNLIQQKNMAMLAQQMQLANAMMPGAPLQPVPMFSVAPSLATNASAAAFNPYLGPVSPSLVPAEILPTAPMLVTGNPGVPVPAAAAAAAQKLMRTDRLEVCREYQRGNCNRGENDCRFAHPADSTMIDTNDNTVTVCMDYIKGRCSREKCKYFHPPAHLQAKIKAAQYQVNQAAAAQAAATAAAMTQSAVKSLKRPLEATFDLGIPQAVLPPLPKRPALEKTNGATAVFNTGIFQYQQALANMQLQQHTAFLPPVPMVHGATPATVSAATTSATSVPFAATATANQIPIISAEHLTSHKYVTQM
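His-tagged MBNL1 binding to biotinylated (CUG)12 RNA was measured by TR-FRET using terbium anti-His antibody (0.055 ng/ul final) and streptavidin-XL665 (5 nM final). Compounds were titrated 92 nM to 58 uM; 60 min at room temperature.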
An asterisk follows results filed as active; i = inactive; ? = inconclusive; . = no result given; ! = a repeat was not active; [ ] = dose if it differs, or a comment. Unless noted, calls follow the shape of the dose curve; as a rule, active = well fitted curve in the direction sought with a large enough effect; inconclusive = small, poorly fitted or top-dose-only effect, or another doubt; inactive = no such curve, though single readings can be large; an effect the other way counts as inactive or inconclusive. Potency is read from the fitted curve at half-maximal effect.

SMILES | TDP43 rescue | aSyn yeast inh | Abeta yeast res | FUS yeast rescue | Glioma ERSR ind | MBNL1 CUG block
COc1ccc(C2C3=C(N=C4SCC(=O)N42)c2ccccc2CC3)cc1OC (configuration not stated) | -24.7% | 1.1% | i | 35.5µM* | 7.1% | 13.2%
CCCCCCCSc1nsc(N)n1 | 12.6µM* | -14.8% | i | i | -3.6% | 0.5%
C=CCN1[C@H](C)COc2cccc(N3CCCC3)c2S1(=O)=O | . | . | . | i | . | .
OCCNc1nc(SCc2ccccc2)nc2sc3c(c12)CCC3 | 10µM* | -10.5% | i | . | 1.0% | -13.5%
CCOC(=O)C1CCN(C(=O)c2c(C)oc3c2C(=O)c2ccccc2C3=O)CC1 | 0.0% | -3.0% | i | i | 6.8% | ?
CCCCNC(=O)C1CCCN1C(=O)Nc1ccc(Cl)cc1 (configuration not stated) | . | . | . | i | . | .
CC(C)(C)n1ncc2c(=O)n(Cc3ccc(C(F)(F)F)cc3)cnc21 | . | . | . | . | -8.3% | .
CC(Oc1ccccc1)C(=O)Nc1nc(-c2ccccn2)cs1 (configuration not stated) | ? | 22.4µM* | ? | i | 5.0% | .
CN(C(=O)Cc1c(C(=O)O)n(C)c2ccccc12)c1ccc(Cl)cc1 | -23.4% | 2.9% | i | i | -4.0% | 3.3%
CC(CCc1ccc(O)cc1)N1CCOc2c(O)cc(-c3nc4ccccc4s3)cc2C1 (configuration not stated) | . | . | . | . | -1.3% | .
CC(=O)c1sc2nc(-c3cccs3)ccc2c1N | 10µM* | 8.4% | i | i | 16.4% | ?
O=C1C=C(c2ccc(F)nc2)C[C@@H](c2ccc3c(c2)OCO3)C1 | 12.6µM* | 8.3% | i | i | -4.1% | .
Nc1nn(-c2ccccc2)c(N)c1N=Nc1ccc2c(c1)OCO2 | 17.8µM* | -14.6% | i | i | -2.6% | ?
Cc1cccc(-n2ccnc2SCC(=O)Nc2cccc3ccccc23)c1 | 22.4µM* | 11.1% | i | i | -2.2% | .
CC(C)c1ccc2oc(-c3cc(NC(=O)c4cccnc4)ccc3Cl)nc2c1 | 15.8µM* | . | i | i | -10.2% | .
CCN(CC)CCCNC(=O)CSc1nc2cccnc2n1C | . | . | . | i | . | .
O=C(c1cnn(-c2ccccc2)c1)c1cc(F)ccc1O | 10µM* | 8.0% | i | i | 2.0% | -0.5%
COc1cccc(C2=CC(=O)C[C@H](c3ccc4c(c3)OCO4)C2)c1 | 17.8µM* | 0.1% | i | i | -2.2% | .
CN(C)S(=O)(=O)Oc1ccsc1C(=O)Nc1ccc(Cl)cc1 | 14.1µM* | -0.4% | i | i | 1.0% | 4.3%
O=C(NCCNc1ccc([N+](=O)[O-])cc1C(F)(F)F)c1ccccc1F | 20µM* | 15.4% | i | i | -5.5% | ?
COc1ccccc1-c1nnc(-c2ccc(C)cc2)o1 | -13.8% | -6.4% | i | i | -1.8% | .
COC(=O)[C@@]1(Cc2ccc(F)cc2)[C@H]2c3cc(C(=O)N(C)C)n(CC4CC4)c3C[C@H]2CN1C(=O)c1ccccc1 | 9.0% | 8.9% | i | 25.1µM* | . | .
CC(=O)c1cc(-c2ccccc2)c(=O)n2c1CCC2 | . | . | . | i | . | .
O=C(C1=C(O)/C(=C/c2ccc(O)cc2)CCC1)C(F)(F)F | 22.4µM* | -28.9% | i | i | -1.4% | 19.2%
CCc1ccc2oc(-c3cc(N)ccc3Cl)nc2c1 | 17.8µM* | 3.2% | i | i | -14.7% | -6.0%
SMILES | TDP43 rescue | aSyn yeast inh | Abeta yeast res | FUS yeast rescue | Glioma ERSR ind | MBNL1 CUG block
CCC(C)(C)n1nnnc1C(c1ccc(O)c(OC)c1)N1CCN(c2nc3ccccc3s2)CC1 (configuration not stated) | 20µM* | -10.8% | i | i | -3.7% | 6.0%
COc1ccc(/C=N/N2CCOCC2)cc1COc1ccc(Cl)cc1 | 15.8µM* | 2.8% | i | . | 1.5% | .
O=c1ccc(-c2ccccc2)nn1Cc1ccc(F)cc1Cl | 31.6µM*! | 19.8% | i | i | -4.9% | 9.1%
CCn1nc(C(=O)Nc2ccc(S(=O)(=O)Nc3nccs3)cc2)c2ccccc2c1=O | -10.1% | -6.2% | i | 25.1µM* | -4.4% | 5.8%
Cc1ccccc1NC(=O)c1c(-c2ccccc2)noc1C | 22.5% | -6.2% | i | i | 0.8% | -3.4%
CC1CCN(C2=NC(=O)/C(=C/c3cccc(O)c3)S2)CC1 | 14.3% | 5.2% | i | i | 1.3% | ?
CN(Cc1ccccc1)c1c([N+](=O)[O-])c(=O)n(C)c2ccccc12 | 15.8µM* | ? | i | ? | -1.0% | -1.1%
CC(=O)CC[C@H]1CC[C@]2(CCCN(Cc3nccn3C)C2)O1 | . | . | . | i | . | .
COC(=O)[C@@H]1CCCN1Cc1ccc2c(c1)CN(Cc1ccc(OC)c(C)c1)CCO2 | . | . | . | . | -0.8% | .
COc1cc(=O)n2c(c1C(=O)N(C)Cc1nonc1C)CCN(Cc1cccc(Cl)c1)CC2 | . | . | . | . | -3.9% | .
CN(C(=O)c1cnn(-c2nccc(-c3ccccc3C(F)(F)F)n2)c1C1CC1)C1CCOC1 (configuration not stated) | . | . | . | . | 2.5% | .
O=C1c2ccccc2-n2c1nc1ccccc1c2=O | -14.4% | -7.8% | i | i | -4.8% | ?
O=C(O)C=C1CCN(c2ncc(C(F)(F)F)cc2Cl)CC1 | 12.6µM* | 12.8% | i | i | 0.4% | -0.4%
O=C(O)c1cc(N/N=C/c2ccc(-c3ccccc3)cc2)ccc1Cl | 35.5µM* | -53.3% | i | i | -6.7% | ?
OC1(c2ccc3c(c2)CN(Cc2nccs2)CCO3)CCN(c2ccccc2F)CC1 | . | . | . | . | 2.2% | .
COc1cccc(CNc2nc3cc(-c4ccc(F)cc4)sc3c(=O)n2C)c1OC | 0.0% | 1.2% | i | i | 0.6% | .
O=C(COc1ccccc1)Nc1ccc2nc(SCC(=O)N3CCCC3)sc2c1 | 31.6µM* | . | i | i | -2.5% | .
CCCCc1ccc(Nc2ncnc3nc[nH]c23)cc1 | 15.8µM* | 0.8% | i | i | 4.6% | 1.8%
Cn1c(OCC2CCCO2)nc2cc(-c3ccccc3)sc2c1=O (configuration not stated) | 35.5µM* | 11.1% | i | i | -0.4% | .
O=C(CSc1nc(-c2cccc(F)c2)[nH]c1-c1ccccc1)Nc1ccc2c(c1)OCCO2 | ? | . | i | ? | -7.8% | .
Cc1ccc(-c2ccnc(-n3ncc(C(=O)NCCN4CCOCC4)c3C3CC3)n2)o1 | . | . | . | . | -3.5% | .
CC(C)c1ccc(/C=N/Nc2ccc(C(=O)O)cc2)cc1 | 11.2µM* | -12.7% | i | i | -13.8% | ?

Screening data deposited in PubChem BioAssay by National Center for Advancing Translational Sciences (NCATS).
